Results on 25 compounds are retold here after PubChem BioAssay.

Molecules are shown by their SMILES. Activity calls are given as the source filed them.
Also: test concentration not given here.

Sequence of Dihydroorotate dehydrogenase (quinone), mitochondrial (Plasmodium falciparum (isolate 3D7)) (Q08210 whole entry, looked up): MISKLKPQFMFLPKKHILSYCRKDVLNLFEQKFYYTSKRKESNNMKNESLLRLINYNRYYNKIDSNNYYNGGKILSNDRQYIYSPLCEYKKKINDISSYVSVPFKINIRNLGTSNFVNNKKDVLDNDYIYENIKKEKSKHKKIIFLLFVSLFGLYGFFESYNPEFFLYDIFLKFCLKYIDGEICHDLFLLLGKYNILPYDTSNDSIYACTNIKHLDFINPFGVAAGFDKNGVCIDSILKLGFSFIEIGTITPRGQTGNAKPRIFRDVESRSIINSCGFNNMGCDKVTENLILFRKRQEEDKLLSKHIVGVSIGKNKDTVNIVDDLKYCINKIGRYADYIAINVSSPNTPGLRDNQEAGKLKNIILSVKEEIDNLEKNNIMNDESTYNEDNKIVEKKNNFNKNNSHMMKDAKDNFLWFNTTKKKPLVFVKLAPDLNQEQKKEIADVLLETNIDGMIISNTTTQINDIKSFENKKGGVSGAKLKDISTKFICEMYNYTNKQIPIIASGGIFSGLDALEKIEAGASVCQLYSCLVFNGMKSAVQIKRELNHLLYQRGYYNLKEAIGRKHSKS

Test system in the first assay: not listed separately
As to the kind of experiment: viability profiling in MM1S myeloma cells – cell-based, resazurin fluorescence, basal, 24 h, PK04 Diversity Set, profiling panel (AID 1174).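 Also: MM1S multiple myeloma cell line.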 The note with it: higher = more signal, called active from +8 up or from −8 down.
On to `COCCCNC(=O)[C@@]1(Sc2ccc(C)cc2)CC(=O)N(C2CCCCC2)[C@@H]1c1ccc(CO)cc1`, for which the z-score is 0.0246 (inactive). Take `O=C1C2C=CC(C(O)c3ccccc3)N(Nc3ccccc3F)C2C(=O)N1c1ccccc1` (stereo not given): the z-score is -1.07 (inactive).

`CCC[C@@H]1C[C@@]1(CCC)[C@@H](NC(=O)OCc1ccccc1)c1ccc(-c2ccccc2)cc1`: the z-score is 0.879 (inactive). With `N#Cc1ccc(C(O)C2C=CC3C(=O)N(c4ccccc4)C(=O)C3N2Nc2ccccc2)cc1` (stereo not given), the z-score is -0.697 (inactive).

`C=CCC(OC(C)=O)[C@@H]1[C@@H](N(Cc2ccc(-c3ccccc3)cc2)C(=O)Cc2ccc(F)cc2)c2cc(OCCCO)ccc2N1C(=O)Cc1ccc(OC)cc1` (stereo not given in full): the z-score was 0.0774 (inactive). On the same count and under the same terms, under `COc1ccc([Si](C)(C)[C@@H]2[C@@H](CC(=O)N(CCO)Cc3ccccc3)O[C@]3(C(=O)N(c4ccccc4)c4ccccc43)[C@H]2C)cc1` stands -5.11 (inactive); under `COC(=O)[C@@]1(Cc2ccccc2)[C@@H]2C(=CC(=O)[C@H]2CC(=O)C(=O)N(C)C)CN1C(=O)c1ccccc1`, -5.19 (inactive). On the same count and under the same terms, next, `CN(C)C(=O)[C@@]1(Cc2ccccc2CN=[N+]=[N-])N=C(c2ccc(OCCCO)cc2)O[C@H]1c1ccccc1CN=[N+]=[N-]`: -2.15 (inactive); `CCOc1cc(C(O)C2C=CC3C(=O)N(c4ccccc4)C(=O)C3N2Nc2ccc(C#N)cc2)ccc1O` (stereo not given): -1.71 (inactive); `COc1ccc([Si](C)(C)[C@@H]2[C@@H](CC(=O)N3Cc4ccccc4C[C@H]3CO)O[C@]3(C(=O)N(Cc4cccc(N5C(=O)c6cccc7cccc5c67)c4)c4ccccc43)[C@H]2C)cc1`: -1.54 (inactive). On to `COc1ccc(-c2nc(-c3ccccc3)c3c(c2C)CO[Si]3(C(C)C)C(C)C)cn1`, for which the z-score was 0.151 (inactive).

The next assay has as its target Dihydroorotate dehydrogenase (quinone), mitochondrial (Plasmodium falciparum (isolate 3D7)) (UniProt Q08210). Nature of the assay: inhibition of P. falciparum DHODH – biochemical, C-terminal His tag, absorbance 600 nm, primary screen (AID 1175).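 Also: recombinant parasite enzyme with a five histidine tag at its C terminus.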 The note with it: PfDHODH enzyme, DCIP absorbance 600 nm; higher = more signal, called active from +8 up or from −8 down.
On to `CCOC(=O)C[C@H]1[C@H](OC(=O)Cc2ccc3c(c2)OCO3)[C@@H](NC(=O)CC(C)C)c2cc(OCCCO)ccc2N1C(=O)Cc1ccc(OC)cc1`, for which the composite z-score was -1.26 (inactive).

For `CCOC(=O)C1=C[C@@H](c2ccccc2)N(S(=O)(=O)c2ccc(C)cc2)[C@H]1c1ccccc1Cl`, the composite z-score is 0.268 (inactive). The same measure, in the same setting: under `C[N+](C)(C)CCCC[C@@H]1NC(=O)[C@H]2C[C@@H](C(=O)NCCCCCCN)[C@@H](c3ccc(O)cc3)N2C1=O` stands 0.302 (inactive); under `C=C(COC)C(=O)CC[C@@H](OC(=O)c1cccnc1)c1ccc(OCCO)cc1`, -3.49 (inactive). On the same count and under the same terms, next, `COC(=O)[C@@]1(Cc2ccc(OC)cc2)[C@H]2c3cc(C(=O)N4CCCC4)n(Cc4c(-c5ccccc5)noc4C)c3C[C@H]2CN1C(=O)c1ccccc1`: 0.486 (inactive); `COCCCNC(=O)[C@]1(CCS(=O)(=O)c2ccccc2)N=C(c2ccc(OCCCO)cc2)O[C@@H]1c1ccccc1CN=[N+]=[N-]`: 0.36 (inactive). Still for that read-out and setting: under `COC(=O)[C@@]1(Cc2ccc(F)cc2)[C@H]2c3cc(C(=O)N(C)C)n(CCc4ccc(O)c(OC)c4)c3C[C@H]2CN1C(=O)c1ccccc1` stands 0.124 (inactive); under `COC(=O)[C@@]1(Cc2ccccc2)[C@H]2c3cc(C(=O)N(C)C)n(CCN4CNCC4=O)c3C[C@H]2CN1C(=O)c1ccccc1`, 0.0849 (inactive). With `O=C1O[C@H](c2ccccc2)[C@H](c2ccccc2)N2[C@H]1[C@@H](C(=O)Nc1nc3ccccc3s1)[C@]1(C(=O)Nc3ccc(C#CCCO)cc31)[C@H]2c1ccc(O)cc1`, the composite z-score was -0.253 (inactive). On the same count and under the same terms, under `COC(=O)c1cn(C[C@@H](Cc2ccccc2)NC(=O)N[C@H](CO)CCc2oc(C(C)=O)c(C(=O)OC)c2C(=O)OC)nn1` stands 0.223 (inactive); under `COCCOC(=O)N1C(=O)[C@@]2(c3cc(C#CC4=CCCCC4)ccc31)[C@H](C(=O)N1CCCCCCC1)[C@H]1C(=O)O[C@H](c3ccccc3)[C@H](c3ccccc3)N1[C@@H]2c1ccc(O)cc1`, -1.67 (inactive); under `CCOC(=O)C[C@H]1[C@H](OC(=O)c2ccccc2-c2ccccc2)[C@@H](NC(=O)C2CCCCC2)c2cc(OCCCO)ccc2N1C(=O)Cc1ccc(OC)cc1`, 0.0563 (inactive). On the same count and under the same terms, under `COc1ccc(-c2cc3c(c(CCc4ccccc4)n2)[Si](C(C)C)(C(C)C)OC3)cn1` stands -0.319 (inactive); under `COC(=O)[C@@]1(Cc2ccccc2)[C@H]2c3cc(C(=O)N(C)C)n(CCc4ccc(O)c(OC)c4)c3C[C@H]2CN1C(=O)c1ccccc1`, -0.487 (inactive).
